According to PubChem BioAssay AID1159580 (chemical genetic matrix, 2015):
Among all 5,500 compounds or so, about 2,000 (36%) were called active. Inconclusive results (about 18%) are left out. This is one part of the list. Values without a mark were called inactive. Rule as the data show it: active = normalized growth mostly below about 0.91 (no sharp cut-off); inconclusive = no clear call, values can overlap the other calls; inactive = mostly above about 0.92.

Experiment: chemical genetic growth profiling, strain panel (AID 1159580);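 also: tested at 20 µM; growth read once vehicle control cultures reached saturation at 30 °C; 1 = growth at the plate median or of vehicle wells; lower values mean less growth of the strain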
Settings: growth OD

**Q.** Which results are given for `COc1cc2c(cc1OC)C(=O)C(CC1CCN(Cc3ccccc3)CC1)C2` (stereo not given)?
**A.** normalized growth (S. cerevisiae deletion strains, locus YJR066W, strain TOR1, hits give low values): 0.94; normalized growth (S. cerevisiae deletion strains, locus YJR075W, strain HOC1, hits give low values): 0.778 (active); normalized growth (S. cerevisiae deletion strains, locus YKL009W, strain mrt4, hits give low values): 0.986; normalized growth (S. cerevisiae deletion strains, locus YKL068W, hits give low values): 1; normalized growth (S. cerevisiae deletion strains, locus YKL085W, strain MDH1 (second series), hits give low values): 1.01; normalized growth (S. cerevisiae deletion strains, locus YKL085W, strain MDH1, hits give low values): 1.01; normalized growth (S. cerevisiae deletion strains, locus YKL160W, strain elf1, hits give low values): 0.933; normalized growth (S. cerevisiae deletion strains, locus YKR001C, strain vps1, hits give low values): 0.913; normalized growth (S. cerevisiae deletion strains, locus YKR026C, strain gcn3, hits give low values): 1.06; normalized growth (S. cerevisiae deletion strains, locus YKR091W, strain srl3, hits give low values): 0.981; normalized growth (S. cerevisiae deletion strains, locus YLL001W, strain dnm1, hits give low values): 0.993; normalized growth (S. cerevisiae deletion strains, locus YLL026W, hits give low values): 1; normalized growth (S. cerevisiae deletion strains, locus YLL041C, strain sdh2, hits give low values): 0.978; normalized growth (S. cerevisiae deletion strains, locus YLR027C, strain aat2, hits give low values): 0.963; normalized growth (S. cerevisiae deletion strains, locus YLR039C, strain RIC1, hits give low values): 0.772; normalized growth (S. cerevisiae deletion strains, locus YLR058C, strain SHM2, hits give low values): 0.874 (active); normalized growth (S. cerevisiae deletion strains, locus YLR102C, strain apc9, hits give low values): 1; normalized growth (S. cerevisiae deletion strains, locus YLR113W, strain HOG1, hits give low values): 1.05; normalized growth (S. cerevisiae deletion strains, locus YLR221C, strain rsa3, hits give low values): 0.975; normalized growth (S. cerevisiae deletion strains, locus YLR258W, strain gsy2, hits give low values): 0.982; normalized growth (S. cerevisiae deletion strains, locus YLR262C, strain YPT6 (second series), hits give low values): 0.589 (active); normalized growth (S. cerevisiae deletion strains, locus YLR262C, strain YPT6, hits give low values): 0.807; normalized growth (S. cerevisiae deletion strains, locus YLR268W, strain sec22, hits give low values): 0.837 (active); normalized growth (S. cerevisiae deletion strains, locus YLR320W, strain mms22, hits give low values): 0.928; normalized growth (S. cerevisiae deletion strains, locus YLR330W, strain CHS5, hits give low values): 0.953; normalized growth (S. cerevisiae deletion strains, locus YLR342W, strain FKS1 (second series), hits give low values): 0.909; normalized growth (S. cerevisiae deletion strains, locus YLR342W, strain FKS1, hits give low values): 0.989; normalized growth (S. cerevisiae deletion strains, locus YLR357W, strain rsc2, hits give low values): 1.13; normalized growth (S. cerevisiae deletion strains, locus YLR370C, strain arc18, hits give low values): 0.955; normalized growth (S. cerevisiae deletion strains, locus YLR371W, strain rom2, hits give low values): 0.986; normalized growth (S. cerevisiae deletion strains, locus YLR384C, strain iki3, hits give low values): 0.952; normalized growth (S. cerevisiae deletion strains, locus YLR418C, strain cdc73, hits give low values): 0.737 (active); normalized growth (S. cerevisiae deletion strains, locus YML016C, strain PPZ1, hits give low values): 0.949; normalized growth (S. cerevisiae deletion strains, locus YML032C, strain rad52, hits give low values): 0.675 (active); normalized growth (S. cerevisiae deletion strains, locus YML120C, strain ndi1, hits give low values): 0.973; normalized growth (S. cerevisiae deletion strains, locus YML124C, strain tub3, hits give low values): 1.02; normalized growth (S. cerevisiae deletion strains, locus YMR058W, strain fet3, hits give low values): 0.994; normalized growth (S. cerevisiae deletion strains, locus YMR078C, strain ctf18, hits give low values): 0.988; normalized growth (S. cerevisiae deletion strains, locus YMR125W, strain sto1, hits give low values): 0.94; normalized growth (S. cerevisiae deletion strains, locus YMR129W, hits give low values): 0.992; normalized growth (S. cerevisiae deletion strains, locus YMR205C, strain PFK2, hits give low values): 0.979; normalized growth (S. cerevisiae deletion strains, locus YMR223W, strain ubp8, hits give low values): 0.86 (active); normalized growth (S. cerevisiae deletion strains, locus YMR231W, strain pep5, hits give low values): 0.996; normalized growth (S. cerevisiae deletion strains, locus YMR263W, strain SAP30, hits give low values): 0.936; normalized growth (S. cerevisiae deletion strains, locus YMR307W, strain GAS1, hits give low values): 0.971; normalized growth (S. cerevisiae deletion strains, locus YNL067W, strain RPL9B, hits give low values): 0.787 (active); normalized growth (S. cerevisiae deletion strains, locus YNL071W, strain lat1, hits give low values): 0.956; normalized growth (S. cerevisiae deletion strains, locus YNL128W, strain TEP1, hits give low values): 0.919; normalized growth (S. cerevisiae deletion strains, locus YNL153C, strain GIM3, hits give low values): 0.876; normalized growth (S. cerevisiae deletion strains, locus YNL183C, strain NPR1, hits give low values): 0.955; normalized growth (S. cerevisiae deletion strains, locus YNL209W, strain ssb2, hits give low values): 0.988; normalized growth (S. cerevisiae deletion strains, locus YNL233W, strain BNI4, hits give low values): 0.75 (active); normalized growth (S. cerevisiae deletion strains, locus YNL248C, strain rpa49, hits give low values): 0.967; normalized growth (S. cerevisiae deletion strains, locus YNL250W, strain rad50, hits give low values): 0.802 (active); normalized growth (S. cerevisiae deletion strains, locus YNL271C, strain bni1, hits give low values): 0.977; normalized growth (S. cerevisiae deletion strains, locus YNL298W, strain CLA4, hits give low values): 0.918; normalized growth (S. cerevisiae deletion strains, locus YNL307C, strain MCK1, hits give low values): 0.665 (active); normalized growth (S. cerevisiae deletion strains, locus YNL322C, strain KRE1 (second series), hits give low values): 0.981; normalized growth (S. cerevisiae deletion strains, locus YNR049C, strain mso1, hits give low values): 1.01; normalized growth (S. cerevisiae deletion strains, locus YNR052C, strain pop2, hits give low values): 0.805 (active); normalized growth (S. cerevisiae deletion strains, locus YOL006C, strain TOP1, hits give low values): 0.335 (active); normalized growth (S. cerevisiae deletion strains, locus YOL012C, strain htz1): 1.03; normalized growth (S. cerevisiae deletion strains, locus YOL147C, strain pex11, hits give low values): 0.976; normalized growth (S. cerevisiae deletion strains, locus YOR001W, strain rrp6, hits give low values): 0.931; normalized growth (S. cerevisiae deletion strains, locus YOR061W, strain CKA2, hits give low values): 0.989; normalized growth (S. cerevisiae deletion strains, locus YOR069W, strain VPS5, hits give low values): 1.12 [resistant] (active); normalized growth (S. cerevisiae deletion strains, locus YOR070C, strain gyp1, hits give low values): 1.02; normalized growth (S. cerevisiae deletion strains, locus YOR080W, strain dia2, hits give low values): 0.953; normalized growth (S. cerevisiae deletion strains, locus YOR083W, strain WHI5, hits give low values): 0.973; normalized growth (S. cerevisiae deletion strains, locus YOR106W, strain vam3, hits give low values): 0.902; normalized growth (S. cerevisiae deletion strains, locus YOR136W, strain idh2, hits give low values): 0.984; normalized growth (S. cerevisiae deletion strains, locus YOR144C, strain elg1, hits give low values): 0.992; normalized growth (S. cerevisiae deletion strains, locus YOR184W, strain ser1, hits give low values): 0.776 (active); normalized growth (S. cerevisiae deletion strains, locus YOR231W, strain MKK1, hits give low values): 0.977; normalized growth (S. cerevisiae deletion strains, locus YOR265W, strain rbl2, hits give low values): 0.974; normalized growth (S. cerevisiae deletion strains, locus YOR270C, strain vph1, hits give low values): 0.608 (active); normalized growth (S. cerevisiae deletion strains, locus YOR290C, strain snf2, hits give low values): 1.04; normalized growth (S. cerevisiae deletion strains, locus YOR316C, strain cot1, hits give low values): 1.01; normalized growth (S. cerevisiae deletion strains, locus YPL051W, strain arl3, hits give low values): 0.938; normalized growth (S. cerevisiae deletion strains, locus YPL055C, strain LGE1, hits give low values): 0.738 (active); normalized growth (S. cerevisiae deletion strains, locus YPL078C, strain atp4, hits give low values): 0.947; normalized growth (S. cerevisiae deletion strains, locus YPL106C, strain sse1, hits give low values): 1.12; normalized growth (S. cerevisiae deletion strains, locus YPL240C, strain hsp82, hits give low values): 0.996; normalized growth (S. cerevisiae deletion strains, locus YPL256C, strain CLN2, hits give low values): 0.952; normalized growth (S. cerevisiae deletion strains, locus YPR119W, strain clb2, hits give low values): 1; normalized growth (S. cerevisiae deletion strains, locus YPR141C, strain kar3, hits give low values): 0.975; normalized growth (S. cerevisiae deletion strains, locus YPR163C, strain tif3, hits give low values): 0.692 (active); normalized growth (S. cerevisiae deletion strains, locus YPR167C, strain met16, hits give low values): 0.984; normalized growth (S. cerevisiae deletion strains, strain wtn01, hits give low values): 0.777 (active); normalized growth (S. cerevisiae strains, strain wild type, hits give low values): 0.874 (active)
